Measured values: PubChem BioAssay (Tox21)
Activity calls are given as the source filed them. Calls come from the whole dose curve; as a rule, active = well fitted curve in the direction sought with a large enough effect in the repeat runs; inconclusive = weak or mixed curves; inactive = flat fitted curve, though single readings scatter.

Assay: qHTS assay to test for compound auto fluorescence at 535 nm (green) in HepG2 cells (AID 720675)
Details: green autofluorescence 485/535 nm, 1 h; series mostly up to 91.3 µM
Description: National Center for Advancing Translational Sciences [NCATS]
NIH Chemical Genomics Center [NCGC]
U.S. Environmental Protection Agency [EPA]
National Institutes of Environmental Health Sciences [NIEHS]
National Toxicology Program [NTP]
U.S. Food and Drug Administration [FDA]
Compound auto fluorescence often interferes with screening of the compound library against various biological targets and signaling pathways. Some of these compounds may have fluorophoric properties. Such properties may interfere with the assay outputs resulting in false positives and/or negatives. To decrease such complications and ensure the compound activities are relevant in terms of biological response, the Tox21 10K compound library was screened for auto fluorescence.
From the fluorophores used as reporter signals in our screening assays, the auto fluorescence equivalencies of compounds against three fluorophores have been evaluated: Triamterene, Fluorescein and Rose Bengal sodium for blue, green and red fluorescence, respectively. The fluorescence intensities were measured using Excitation/Emission wavelengths at 405/460nm, 485/535nm and 540/590nm for blue, green and red labels, respectively. This assay includes the green fluorescence data.
Tox21 Assay Protocol Summary:
2,000 HepG2 cells in 5 uL of culture medium (MEM containing 10% FBS) per well were dispensed into black wall/clear bottom 1536-well plates using a Multidrop Combi Dispenser (ThermoFisher Scientific, Waltham, MA). The assay plates were incubated overnight at 37 C to allow cell attachment to the well bottom, followed by the transfer of 23 nL compound or DMSO vehicle by a pintool work station (Kalypsys , San Diego, CA). After the assay plates were incubated for 1 hr at 37 C and 5% CO2, fluorescence intensities in the assay plates were measured by an Envision (PerkinElmer, Shelton, CT) plate reader using three labels for measuring blue, green and red fluorescence at […] 460, 535 and 590 nm respectively.
For O=[N+]([O-])c1ccccc1O, the outcome was “inactive”.
In the case of O=P1(N(CCCl)CCCl)NCCCO1 (stereo not given), the outcome is reported as “inactive”.
In the case of CCn1cc[n+](C)c1C, the outcome is reported as “inactive”.
With O=c1[nH]c(=O)n(Cl)c(=O)n1Cl the outcome was “inactive”.
In the case of CNC, the outcome is reported as “inactive”.
For Nc1ccccc1, the outcome was “inactive”.
With CC[n+]1ccccc1 the outcome was “inactive”.
In the case of CC(Cl)(Cl)C(=O)O, the outcome is reported as “inactive”.
With O=C(O)C(Cl)(Cl)Cl the outcome was “inactive”.
For CCCCCCCCCCCCn1cc[n+](C)c1, the outcome was “inactive”.
With CCCCCCCCCCCC(=O)O the outcome was “inactive”.
For CCCC[n+]1cccc(C)c1, the outcome was “inactive”.
In the case of CCCCCCCCCCCCOS(=O)(=O)O, the outcome is reported as “inactive”.
With CCCC[N+]1(C)CCCC1 the outcome was “inactive”.
In the case of CCCn1cc[n+](C)c1, the outcome is reported as “inactive”.
With CCC(=O)C(CC(C)N(C)C)(c1ccccc1)c1ccccc1 (stereo not given) the outcome was “inactive”.
In the case of CC[N+](CC)(CC)CC, the outcome is reported as “inactive”.
For O=[N+]([O-])O, the outcome was “inactive”.
For CCOP(=S)(OCC)Oc1ccc2c(C)c(Cl)c(=O)oc2c1, the outcome was “inactive”.
With Oc1cccc2cccnc12 the outcome was “inactive”.
In the case of CCCCCCCCn1cc[n+](C)c1, the outcome is reported as “inactive”.
For CC[N+]1(C)CCCC1, the outcome was “inactive”.
With O=S(=O)(O)O the outcome was “inactive”.
For Nc1ccc(-c2ccc(N)cc2)cc1, the outcome was “inactive”.
With CCCC[n+]1ccc(C)cc1 the outcome was “inactive”.
With OCCOc1ccccc1 the outcome was “inactive”.
With CC(=O)O the outcome was “inactive”.
For Cc1cc(Cl)ccc1N, the outcome was “inactive”.
With CCCCCCCCCCn1cc[n+](C)c1 the outcome was “inactive”.
In the case of CCCC[n+]1ccccc1, the outcome is reported as “inactive”.
With CCCC[N+]1(C)CCCCC1 the outcome was “inactive”.
For O=C(O)COc1ccc(Cl)cc1Cl, the outcome was “inactive”.
For CCC[N+]1(C)CCCCC1, the outcome was “inactive”.
In the case of C[N+](C)(C)Cc1ccccc1, the outcome is reported as “inactive”.
For N#CS, the outcome was “inactive”.
In the case of CCCCn1cc[n+](C)c1, the outcome is reported as “inactive”.
In the case of O=C(O)CC(O)(CC(=O)O)C(=O)O, the outcome is reported as “inactive”.
For CCCCn1cc[n+](C)c1C, the outcome was “inactive”.
With Nc1ccc(-c2ccc(N)c(Cl)c2)cc1Cl the outcome was “inactive”.
For COP(=O)(OC)OC=C(Cl)Cl, the outcome was “inactive”.
